We go through 40 molecules from PubChem BioAssay (NCI).

Values joined by “and” are separate entries in the source; they are usually repeats but may differ in a detail not shown here. Equal entries are not always repeated. Compounds without any hit were thinned out: in the full panel of roughly 83,000, 20% have a hit.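 Step 1: grow cells in 96-well plates. Step 2: add test compound at a single concentration. Step 3: incubate 48 h. Step 4: record percent growth.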 Values without a mark were called inactive. Active and inactive are the calls of the source. How the source made its calls: active means growth percent below 10; inactive means the rest.

In the experiment the test system is MDA-MB-468 breast. Briefly: NCI-60 one-dose screen, 48 h (100 = growth as untreated, 0 = no growth, -100 = all killed). As to conditions: 10 µM unless noted.
Take `C#CCOc1ccc(C2=NN(CCCC)C3N=C(Cl)c4ncn(CCCC)c4N23)cc1OCC#C` (stereo not given): the growth is 80.4%.

As to `COc1ccc(C(=O)N2N=C(c3ccc(Br)cc3)CC2c2cn(-c3ccccc3)nc2-c2ccccc2)cc1` (stereo not given), the growth was 69%.

On to `O=C(CSc1nc2ccccc2[nH]1)Nc1cccc(Cl)c1`, for which the growth is 113%.

With `CN1CCN(c2ccc(NC(=O)c3cncnc3Nc3ccc(OCc4ccccn4)c(Cl)c3)cc2)CC1`, the growth was 38.1%.

Consider `COc1cc(/C=C/C(=O)c2ccc(Cl)cc2)cc(CN2CCCCC2)c1O`, for which the growth was 93.2%.

On to `CCCCN1CCN(c2ccc3nc(-c4ccc5nc(-c6ccc(C(F)(F)F)cc6)[nH]c5c4)[nH]c3c2)CC1`, for which the growth was -62.1% (active).

As to `O=C1/C(=C/c2ccc([N+](=O)[O-])o2)Oc2ccc(Cl)cc21`, the growth is -34.5% (active).

Consider `Cc1cc(O)c2c(c1)C(=O)C(c1c(C)cc3c(c1O)C(=O)C=CC3=O)=CC2=O`, for which the growth is 53.2%.

Consider `CNc1nnc2n(-c3ccccc3)c(=O)c3cnn(-c4ccccc4)c3n12`, for which the growth was 103%.

As for `COC(=O)c1nc(=S)[nH]c(C(=O)OC)c1C(=O)c1ccc(OC)cc1`, the growth is 94.7%.

As to `COc1ccc(/C=C/C(=O)c2c(C)nc3ccccc3c2/C=C/c2ccccc2)cc1O`, the growth was 40.1%.

For the molecule `CS(=O)(=O)c1ccc(-c2nn(-c3ccccc3)cc2/C=C/C(=O)c2ccc(Br)cc2)cc1`, the growth was 91.4%.

`CSC1=Nc2c(c(C)c(-c3ccccc3)n2CCCCl)C2=NC(=O)CN12`: the growth is 47.3%.

As for `COc1cc(CN2CCC(N3CCCC3=O)c3ccccc32)cc(OC)c1OC` (stereo not given), the growth is 36.3%.

In the case of `COc1cc(/C=N/NC(=O)Cn2c(C(C)C)nc3ccccc32)ccc1O`, the growth is 84.9%.

In the case of `COc1nccc2cc3c(=O)n4c(cc5ccccc54)c(=O)n3c12`, the growth was 89.4%.

For `CN1CCN(c2ccc(C(=O)Nc3n[nH]c4ccc(Cc5cc(F)cc(F)c5)cc34)c(NC3CCOCC3)c2)CC1`, the growth was -72.3% (active).

With `C#C[C@]1(O)CC[C@H]2[C@@H]3CC=C4c5sc(Nc6cc(C)cc(C)c6)nc5CC[C@]4(C)[C@H]3CC[C@@]21C`, the growth was -11.3% (active).

`O=C(NCc1cccnc1)c1cc(-c2csc3c(=O)cc(N4CCOCC4)oc23)cc2c1OCCO2`: the growth is 10.7%.

Consider `N=S(c1ccccc1[N+](=O)[O-])c1ccccc1[N+](=O)[O-]`, for which the growth was 15.1%.

Consider `Oc1ccc2ccccc2c1C1NN=C(c2ccccc2)S1` (stereo not given), for which the growth is 3.89% (active).

In the case of `Cc1csc(/N=C(N)/N=C(\N)c2cccc(C#N)c2)n1`, the growth is 101%.

With `COc1cc2c(c(OC)c1OC)C(=O)CC(c1cccc(C(=O)Nc3ccc(Br)cc3)c1)O2` (stereo not given), the growth is 30.5%.

As to `O=C(NNC(=O)N1c2ccccc2C=Cc2ccccc21)c1ccc2ccccc2c1`, the growth was 87.7%.

For the molecule `O=C1C(c2c[nH]c3ccccc23)=C(c2coc3cc(Br)ccc23)C(=O)N1O`, the growth was 91.6%.

Turning to `c1cc(-c2ccc3c(c2)OCO3)n2nccc2n1`, the growth was 95%.

For the molecule `Clc1ccc(/C=C2\CCCC3C2=Nc2ccccc2NC3c2ccc(Cl)cc2)cc1` (stereo not given), the growth was 60%.

On to `Cc1cc(OCCO)cc(C)c1Cl`, for which the growth was 124%.

`OCCCC1CCN(C(Cc2ccccc2)c2ccccc2)CC1` (stereo not given): the growth is 95.2%.

For `O=[N+]([O-])c1ccc(N/N=C\c2cc(Br)ccc2O)nc1`, the growth is -19.7% (active) and -13.5% (active).

For the molecule `CCCCCCCCCCCCCCCCn1cc[n+](C)c1`, the growth is -79% (active).

Take `CNC(=O)c1cc(Oc2ccc3nc(NC(=O)c4cc(N5CCOCC5)cc(C(F)(F)F)c4)sc3c2)ccn1`: the growth is 63.7%.

Consider `COc1cc(NC(=O)NCc2ccco2)ccc1-c1ccc(NC(=O)NCc2ccco2)cc1OC`, for which the growth is 16.8%.

Take `CS(=O)(=O)N1CCN(Cc2cc3nc(-c4cccc5[nH]ncc45)nc(N4CCOCC4)c3s2)CC1` (tested in a mixture with another compound): the growth was -47.9% (active).

Consider `COc1cc(/C=C/C(=O)c2cccs2)ccc1OCc1ccc(Cl)nc1`, for which the growth is 57.6%.

As for `COc1ccc(/C=C(/c2ccccc2)[N+](=O)[O-])c(OC)c1`, the growth was -56.5% (active).

As for `Nc1c(C(=O)O)[nH]c(=O)[nH]c1=O`, the growth is 103%.

Turning to `Cc1nn(CCO)c(C)c1N=[N+]([O-])c1c(C)nn(CCO)c1C`, the growth was -59% (active).

On to `O=C1CCC(N2Cc3c(C#CCCCNC(=O)c4cc5c(o4)C(=O)c4ccccc4C5=O)cccc3C2=O)C(=O)N1` (stereo not given), for which the growth is -47.1% (active).

As for `CC(C)N(C(=S)SSC(=S)N(C(C)C)C(C)C)C(C)C`, the growth is 110%.
